Data as given in PubChem BioAssay AID1159580 (chemical genetic matrix, 2015).
Among all 5,500 compounds or so, about 2,000 (36%) were called active. Not shown: some 18% with an inconclusive outcome. Cut-off read from the data, not from the text of the source: active = normalized growth mostly below about 0.91 (no sharp cut-off); inconclusive = no clear call, values can overlap the other calls; inactive = mostly above about 0.92. Some of the results follow.

Experiment: chemical genetic growth profiling, strain panel (AID 1159580);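 note: tested at 20 µM; growth read once vehicle control cultures reached saturation at 30 °C; 1 = growth at the plate median or of vehicle wells; lower values mean less growth of the strain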
Conditions: S. cerevisiae deletion strains, growth OD
[1] = locus YAR019C, strain CDC15, hits give low values
[2] = locus YBL105C, strain PKC1, hits give low values
[3] = locus YBR135W, strain CKS1, hits give low values
[4] = locus YBR136W, strain MEC1, hits give low values
[5] = locus YBR160W, strain CDC28, hits give low values
[6] = locus YDL017W, strain CDC7, hits give low values
[7] = locus YDL028C, strain MPS1, hits give low values
[8] = locus YDL101C, strain DUN1, hits give low values
[9] = locus YDL108W, strain KIN28, hits give low values
[10] = locus YDL132W, strain cdc53, hits give low values
[11] = locus YDL214C, strain PRR2, hits give low values
[12] = locus YDR052C, strain DBF4, hits give low values
[13] = locus YDR054C, strain cdc34, hits give low values
[14] = locus YDR226W, strain ADK1, hits give low values
[15] = locus YDR477W, strain SNF1, hits give low values
[16] = locus YER123W, strain YCK3, hits give low values
[17] = locus YER133W, strain GLC7, hits give low values
[18] = locus YFL009W, strain cdc4, hits give low values
[19] = locus YFL029C, strain CAK1, hits give low values
[20] = locus YFR003C, strain YPI1, hits give low values
[21] = locus YFR019W, strain FAB1, hits give low values
[22] = locus YFR028C, strain CDC14, hits give low values
[23] = locus YGR040W, strain KSS1, hits give low values
[24] = locus YGR052W, strain FMP48, hits give low values
[25] = locus YGR092W, strain DBF2, hits give low values
[26] = locus YHR030C, strain SLT2, hits give low values
[27] = locus YHR079C, strain IRE1, hits give low values
[28] = locus YHR082C, strain KSP1, hits give low values
[29] = locus YHR205W, strain SCH9, hits give low values
[30] = locus YIL147C, strain SLN1, hits give low values
[31] = locus YJL095W, strain BCK1, hits give low values
[32] = locus YJL128C, strain PBS2, hits give low values
[33] = locus YJL157C, strain FAR1, hits give low values
[34] = locus YJR016C, strain ILV3, hits give low values
[35] = locus YJR066W, strain TOR1 (second series), hits give low values
[36] = locus YJR066W, strain TOR1, hits give low values
[37] = locus YKL048C, strain ELM1, hits give low values
[38] = locus YKL067W, strain YNK1, hits give low values
[39] = locus YKL101W, strain HSL1, hits give low values
[40] = locus YKL193C, strain SDS22, hits give low values
[41] = locus YKL203C, strain TOR2, hits give low values
[42] = locus YLR113W, strain HOG1, hits give low values
[43] = locus YLR133W, strain CKI1, hits give low values
[44] = locus YLR403W, strain SFP1, hits give low values
[45] = locus YML070W, strain DAK1, hits give low values
[46] = locus YMR001C, strain CDC5, hits give low values
[47] = locus YMR205C, strain PFK2 (second series), hits give low values
[48] = locus YMR277W, strain FCP1, hits give low values
[49] = locus YNL006W, strain LST8, hits give low values
[50] = locus YNL020C, strain ARK1, hits give low values
[51] = locus YNL161W, strain CBK1, hits give low values
[52] = locus YNL183C, strain NPR1, hits give low values
[53] = locus YNL207W, strain RIO2, hits give low values
[54] = locus YNL222W, strain SSU72, hits give low values
[55] = locus YNL307C, strain MCK1 (second series), hits give low values
[56] = locus YOL078W, strain AVO1, hits give low values
[57] = locus YOL136C, strain PFK27, hits give low values
[58] = locus YOR061W, strain CKA2, hits give low values
[59] = locus YOR119C, strain RIO1, hits give low values
[60] = locus YOR231W, strain MKK1, hits give low values
[61] = locus YOR329C, strain SCD5, hits give low values
[62] = locus YPL031C, strain PHO85, hits give low values
[63] = locus YPL153C, strain RAD53, hits give low values
[64] = locus YPL204W, strain HRR25, hits give low values
[65] = locus YPL209C, strain IPL1, hits give low values
[66] = locus YPL256C, strain CLN2, hits give low values
[67] = locus YPR025C, strain CCL1, hits give low values
[68] = locus YPR106W, strain ISR1, hits give low values
[69] = locus YPR111W, strain DBF20, hits give low values
[70] = strain NNK1, hits give low values
[71] = strain TSCII, hits give low values
[72] = locus YAL013W, strain DEP1, hits give low values
[73] = locus YBR229C, strain ROT2, hits give low values
[74] = locus YCL061C, strain MRC1, hits give low values
[75] = locus YDL134C, strain PPH21, hits give low values
[76] = locus YDR150W, strain NUM1, hits give low values
[77] = locus YEL061C, strain CIN8, hits give low values
[78] = locus YGR078C, strain PAC10, hits give low values
[79] = locus YHR087W, strain rtc3, hits give low values
[80] = locus YJR043C, strain POL32, hits give low values
[81] = locus YJR075W, strain HOC1, hits give low values
[82] = locus YKL190W, strain CNB1, hits give low values
[83] = locus YLR039C, strain RIC1, hits give low values
[84] = locus YLR058C, strain SHM2 (second series), hits give low values
[85] = locus YLR085C, strain ARP6, hits give low values
[86] = locus YLR262C, strain YPT6, hits give low values
[87] = locus YML094W, strain GIM5, hits give low values
[88] = locus YMR219W, strain ESC1, hits give low values
[89] = locus YMR263W, strain SAP30, hits give low values
[90] = locus YNL128W, strain TEP1, hits give low values
[91] = locus YNL153C, strain GIM3, hits give low values
[92] = locus YNL298W, strain CLA4 (second series), hits give low values
[93] = locus YNL322C, strain KRE1, hits give low values
[94] = locus YNR030W, strain Alg12, hits give low values
[95] = locus YPL055C, strain LGE1, hits give low values
[96] = locus YPL241C, strain CIN2, hits give low values
[97] = locus YPR135W, strain CTF4, hits give low values

Measured: normalized growth

Cc1csc2c(N3CCN(C(=S)Nc4ccc(C(F)(F)F)cc4)CC3)ncnc12
inactive: [1] 0.985 | [2] 0.989 | [3] 0.981 | [4] 0.982 | [5] 0.979 | [6] 0.992 | [7] 0.981 | [8] 0.988 | [9] 0.99 | [10] 0.998 | [11] 0.956 | [12] 0.999 | [13] 0.997 | [14] 0.997 | [15] 0.983 | [16] 0.937 | [17] 0.974 | [18] 0.992 | [19] 0.991 | [20] 0.992 | [21] 0.965 | [22] 0.978 | [23] 0.959 | [24] 1.02 | [25] 0.972 | [26] 0.979 | [27] 0.991 | [28] 1.04 | [29] 0.919 | [30] 0.992 | [31] 0.982 | [32] 0.96 | [33] 0.944 | [34] 0.993 | [35] 0.928 | [36] 1.06 | [37] 0.965 | [38] 0.963 | [39] 0.944 | [40] 0.986 | [41] 1.03 | [43] 0.959 | [44] 0.956 | [45] 0.924 | [46] 1 | [47] 0.949 | [48] 0.987 | [49] 0.988 | [50] 0.956 | [51] 0.98 | [52] 0.996 | [53] 0.978 | [54] 0.991 | [55] 0.937 | [56] 0.992 | [57] 0.922 | [58] 0.964 | [59] 1.03 | [60] 0.928 | [61] 0.986 | [62] 0.986 | [63] 0.979 | [64] 0.941 | [65] 0.984 | [66] 0.942 | [67] 0.982 | [68] 0.975 | [69] 0.977 | [70] 0.967 | [71] 0.992
active: [42] 0.826

Cc1csc2ncnc(N3CCN(C(=O)Nc4ccc(SC(F)(F)F)cc4)CC3)c12
inactive: [1] 1.01 | [2] 0.991 | [3] 0.999 | [4] 1 | [5] 0.979 | [6] 0.982 | [7] 0.994 | [8] 1 | [9] 0.995 | [10] 1 | [11] 0.908 | [12] 0.988 | [13] 0.993 | [14] 1 | [15] 0.937 | [16] 0.902 | [17] 0.912 | [18] 1.01 | [19] 1 | [20] 1.01 | [21] 0.918 | [22] 0.994 | [23] 0.925 | [24] 0.963 | [25] 0.867 | [27] 0.866 | [28] 0.947 | [29] 0.927 | [30] 0.987 | [31] 0.868 | [32] 0.972 | [33] 0.88 | [34] 0.994 | [35] 0.65 | [36] 0.915 | [37] 0.931 | [38] 0.915 | [39] 0.903 | [40] 1 | [41] 0.977 | [43] 0.909 | [44] 0.905 | [45] 0.886 | [46] 0.999 | [47] 0.903 | [48] 1 | [49] 0.997 | [50] 0.898 | [51] 1 | [52] 0.895 | [53] 0.987 | [54] 1 | [55] 0.866 | [56] 0.996 | [57] 0.869 | [58] 0.864 | [59] 0.967 | [60] 0.825 | [61] 1 | [62] 0.915 | [63] 0.914 | [64] 0.9 | [65] 1 | [67] 0.998 | [68] 0.988 | [69] 0.987 | [70] 0.993 | [71] 0.983
active: [26] 0.818 | [42] 0.806 | [66] 0.845

COc1ccccc1C1CCN(c2ncnc3scc(-c4ccccc4)c23)CC1
inactive: [72] 1 | [73] 1.01 | [74] 1 | [8] 1.04 | [75] 0.994 | [76] 1.05 | [77] 1 | [78] 1.01 | locus YGR229C, strain SMI1, hits give low values 1.01 | [26] 1.03 | [79] 0.976 | [80] 1.01 | [81] 1.01 | [82] 1 | [83] 1.02 | [84] 0.984 | [85] 1.03 | [86] 1.01 | [87] 0.992 | [88] 0.996 | [89] 1.02 | [90] 1.02 | [91] 1.01 | [92] 0.994 | [93] 0.992 | [94] 1 | [95] 0.987 | [96] 1.04 | [97] 1.02

Cc1onc(-c2c(Cl)cccc2Cl)c1C(=O)N1CCN(c2ncnc3scc(-c4ccccc4)c23)CC1
inactive: [72] 0.97 | [73] 1 | [74] 0.994 | [8] 0.979 | [75] 1 | [76] 0.94 | [77] 1.02 | [78] 1 | [26] 0.942 | [79] 1.01 | [80] 0.977 | [81] 0.997 | [82] 1.01 | [83] 0.937 | [84] 1.01 | [85] 1.01 | [86] 0.962 | [87] 1.01 | [88] 1.01 | [89] 0.967 | [90] 1.01 | [91] 0.999 | [92] 1.02 | [93] 1.01 | [94] 1.01 | [95] 1.02 | [96] 1.01 | [97] 0.923

Cc1csc2ncnc(N3CCN(C(=S)Nc4ccc(C(F)(F)F)cc4)CC3)c12
inactive: [1] 0.995 | [2] 0.987 | [3] 0.985 | [4] 1 | [5] 0.998 | [6] 1 | [7] 0.996 | [8] 0.985 | [9] 0.993 | [10] 0.996 | [11] 0.945 | [12] 1 | [13] 0.965 | [14] 0.994 | [15] 0.999 | [16] 0.926 | [17] 0.964 | [18] 0.99 | [19] 0.983 | [20] 0.996 | [21] 0.958 | [22] 0.993 | [23] 0.978 | [24] 0.999 | [25] 0.922 | [26] 0.919 | [27] 0.982 | [28] 1.02 | [29] 0.908 | [30] 1.01 | [31] 0.938 | [32] 0.92 | [33] 0.942 | [34] 0.995 | [35] 0.908 | [36] 1.02 | [37] 0.979 | [38] 0.968 | [39] 0.959 | [40] 0.996 | [41] 1.01 | [43] 0.95 | [44] 0.955 | [45] 0.94 | [46] 0.999 | [47] 0.954 | [48] 0.986 | [49] 0.989 | [50] 0.949 | [51] 0.997 | [52] 0.987 | [53] 0.991 | [54] 0.986 | [55] 0.958 | [56] 0.989 | [57] 0.933 | [58] 0.94 | [59] 1.01 | [60] 0.909 | [61] 0.998 | [62] 0.982 | [63] 0.932 | [64] 0.963 | [65] 0.977 | [66] 0.91 | [67] 0.984 | [68] 0.979 | [69] 0.978 | [70] 0.988 | [71] 1
active: [42] 0.816
